Experimental data as given in PubChem BioAssay (NCATS).
Where “and” joins values, the source holds several entries; their conditions need not be identical. Equal values may be shown once. Records with an inconclusive call do not appear. A number with no mark means an inactive call. Calls of active or inactive are those of the source. The call rests on the fitted dose curve; in most records, active means well fitted curve in either direction with a large enough effect (not every such curve was filed as active); inconclusive means small, poorly fitted or top-dose-only effect, or another doubt; inactive means flat fitted curve, though single readings scatter.

experiment: NFAT Signaling Pathway (AID 444); conditions: Jurkat NFAT-bla M1, carbachol, beta-lactamase ratio, 5 h; at 17.2 µM (top of the series)
From the text: NCGC Assay Overview: The nuclear factor of activated T cells (NFAT) family of transcription factors has been found primarily in most immune system cells and some other non-immune cells. NFAT plays the immunomodulatory role, primarily in T-cell activation and differentiation. NFAT target genes are also involved in the regulation of apoptosis and differentiation in non-immune cell types. The NFAT sequence was engineered to the upstream of the ?-lactamase reporter gene and transfected into Jurkat cells with co-transfection of muscarinic receptor1 [provided by Invitrogen Corp]. When an extracellular stimulus, such as carbachol, binds to the GPCR M1 receptor, it stimulates a signaling cascade that activates NFAT response element and ?-lactamase expression by phosphorylating the NFAT binding protein. This cell based ?-lactamase reporter gene assay can accurately monitor any changes occurring along the NFAT pathway, and can be used for screening small molecule inhibitor or activator upon activation by carbachol EC50 concentration. A small molecular library were screened in a titration series resulting in AC50s (can be either IC50s or EC50s).
NCGC Assay Protocol Summary: The cells were prepared in RPMI 1640 medium containing 0.1% dialyzed FBS and 25 mM HEPES at 1.6 x 10^6cell/ml. The assay was performed in 1536-well plate format as follows: 5 ul of cell preparation 23 nl of compounds 1ul of carbachol (final concentration 1 uM) Briefly centrifuge the plates and incubate at 37 °C for 5 hours 1 ul of CCF4 dye mixture Incubate the plates at RT for 1 hour Read the plate in EnVision plate reader (Ex= 405nm, and Em1=460nm and Em2=530nm). The %Activity was determined from the ratio of 460nm/530nm. Data normalization and AC50 calculations were accomplished using GeneData software.
On the % scale 0 is the no-effect control and ±100 the full control effect.

Point of comparison: `O=[N+]([O-])c1cccc2cn[nH]c12`, activity change, negative = inhibition -4.2%. Against it:
- COc1ccc(-c2ccc(N)[n+](CCCC(=O)O)n2)cc1 — higher, 1.69%
- COc1ccc(C(=O)NCc2cccnc2)cc1C(=O)NCc1cccnc1 — lower, -4.93%

With `CC(C)NC[C@H](O)COc1ccc(CC(N)=O)cc1` the activity change, negative = inhibition was -9.34% and -0.713%.

same assay, conditions: Jurkat NFAT-bla M1, carbachol, beta-lactamase ratio, 5 h; at 38 µM (top of the series)

Point of comparison: `COc1ccc(C(=O)NCc2cccnc2)cc1C(=O)NCc1cccnc1`, activity change, negative = inhibition -7.04%. Against it:
- COc1ccc(-c2ccc(N)[n+](CCCC(=O)O)n2)cc1 — higher, 4.41%
- O=[N+]([O-])c1cccc2cn[nH]c12 — lower, -7.34%

In the case of `CC(C)NC[C@H](O)COc1ccc(CC(N)=O)cc1`, the activity change, negative = inhibition is reported as -2.26% and 6.34% and 5.93%.

same assay, conditions: Jurkat NFAT-bla M1, carbachol, beta-lactamase ratio, 5 h; at 38 µM (top of the series) unless noted

Point of comparison: `NC(=O)CNCCC(c1ccccc1)c1ccccc1`, activity change, negative = inhibition 1.39%. Against it:
- COc1ccccc1N1CCN(CCCCN2C(=O)c3ccccc3C2=O)CC1 — lower, -20.4%
- O=c1onc2cnc3ccccc3n12 — lower, 1.27%
- CCN(c1nc(N)c(C(=O)N=C(N)N)nc1Cl)C(C)C — lower, -3.34%
- O=c1[nH]c2cc(Cl)ccc2c(O)c1-c1ccc(Oc2ccccc2)cc1 — lower, -0.707%
- COc1ccc2c(c1)c(CC(=O)O)c(C)n2Cc1ccc(Cl)cc1 — lower, -4.65%
- Oc1ccc(Cn2cc[nH]c2=S)cc1 — higher, 3.63%
- CCCCCCC/C=C\CCCCCCCCC(=O)O — lower, -3.56%
- O=C(O)C1=CC(=C(c2ccc(O)c(C(=O)O)c2)c2ccc(O)c(C(=O)O)c2)C=CC1=O — higher, 1.98%
- CSC(=N)N — higher, 4.79%
- N=C(N)c1ccccc1 — lower, -2.62%
- NCCCCN=C(N)N — lower, -4.07%
- NCCCCN — lower, -2.09%
- NC(N)=NC(N)=Nc1ccccc1 — higher, 7.27%
- CCSC(=N)N — lower, 1.19%
- C=CCn1c(=O)c2c(nc(-c3ccc(S(=O)(=O)O)cc3)n2C)n(C)c1=O — lower, -1.07%
- CCn1c(=O)[nH]c2cc(Cl)c(Cl)cc21 — lower, -27.1%
- C[N+](C)(C)CC=O — lower, -6.7%
- Nc1ncnc2c1ncn2C1CCCC1 — higher, 11.8%
- O=c1cc(-c2ccccc2)[nH]c2nc(Cl)ccc12 — lower, -13%
- CCCn1c(=O)c2c(ncn2C)n(CCC)c1=O — lower, 0.366%
- CCCC(=O)NCCc1c2n(c3ccc(OC)cc13)CCCc1ccccc1-2 — lower, -6.48%
- c1ccc2nc(C3=NCCN3)ccc2c1 — lower, -13%
- CC[N+](CC)(CC)CC(=O)Nc1c(C)cccc1C — lower, -27.1%
- Cc1cc2c(cc1Cl)N(C(=O)Nc1ccnc3ccccc13)CC2 — higher, 4.5%
- [Li+] — lower, 1.3%
- COc1ccccc1N1CCN(CCCCNC(=O)c2ccc3ccccc3c2)CC1 — lower, -13.3%
- S=C(S)N1CCCC1 — lower, -9.46%
- O=C(O)c1ccccc1Nc1ccccc1 — higher, 6%

With `O=C1Cc2c([nH]c3ccc(Br)cc23)-c2ccccc2N1` the activity change, negative = inhibition was -74.4% (active).
For `O=c1oc(Cl)c(Cl)c2ccccc12`, the activity change, negative = inhibition was -53.3% (active).
In the case of `O=C1Nc2ccc(I)cc2/C1=C/c1cc(Br)c(O)c(Br)c1`, the activity change, negative = inhibition is reported as -120% (active).
